The target of assay [1] is T1, Ephrin type-B receptor 1 (Homo sapiens) (UniProt P54762).
T1 sequence (whole entry): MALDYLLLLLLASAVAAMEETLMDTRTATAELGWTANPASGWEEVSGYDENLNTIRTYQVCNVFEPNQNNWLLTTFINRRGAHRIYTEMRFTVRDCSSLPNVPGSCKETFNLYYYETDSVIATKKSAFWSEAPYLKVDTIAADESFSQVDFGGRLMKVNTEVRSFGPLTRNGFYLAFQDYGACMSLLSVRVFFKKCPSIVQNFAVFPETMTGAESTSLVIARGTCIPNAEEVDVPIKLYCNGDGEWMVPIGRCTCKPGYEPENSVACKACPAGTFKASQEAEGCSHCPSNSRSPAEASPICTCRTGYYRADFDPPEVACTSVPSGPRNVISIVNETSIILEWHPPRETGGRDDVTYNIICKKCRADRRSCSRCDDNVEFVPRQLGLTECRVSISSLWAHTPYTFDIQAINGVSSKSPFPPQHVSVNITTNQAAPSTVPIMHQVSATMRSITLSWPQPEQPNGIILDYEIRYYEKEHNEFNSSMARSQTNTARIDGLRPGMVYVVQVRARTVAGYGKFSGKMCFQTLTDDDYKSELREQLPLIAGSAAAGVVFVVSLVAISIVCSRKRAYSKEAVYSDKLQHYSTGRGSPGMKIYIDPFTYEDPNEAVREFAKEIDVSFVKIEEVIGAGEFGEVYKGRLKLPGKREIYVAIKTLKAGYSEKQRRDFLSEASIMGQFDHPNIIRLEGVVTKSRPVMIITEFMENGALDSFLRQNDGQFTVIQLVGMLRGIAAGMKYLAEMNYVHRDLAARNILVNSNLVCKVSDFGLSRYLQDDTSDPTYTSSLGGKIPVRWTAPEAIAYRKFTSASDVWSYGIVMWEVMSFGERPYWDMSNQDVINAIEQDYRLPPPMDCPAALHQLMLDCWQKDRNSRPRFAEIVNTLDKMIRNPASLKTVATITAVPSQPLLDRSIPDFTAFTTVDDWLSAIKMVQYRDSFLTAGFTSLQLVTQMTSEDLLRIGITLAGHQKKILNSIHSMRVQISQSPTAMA
The following applies: at 10 µM.

Assay [2] addresses T2, Ephrin type-B receptor 2 (Homo sapiens) (UniProt P29323).
T2 sequence (whole entry): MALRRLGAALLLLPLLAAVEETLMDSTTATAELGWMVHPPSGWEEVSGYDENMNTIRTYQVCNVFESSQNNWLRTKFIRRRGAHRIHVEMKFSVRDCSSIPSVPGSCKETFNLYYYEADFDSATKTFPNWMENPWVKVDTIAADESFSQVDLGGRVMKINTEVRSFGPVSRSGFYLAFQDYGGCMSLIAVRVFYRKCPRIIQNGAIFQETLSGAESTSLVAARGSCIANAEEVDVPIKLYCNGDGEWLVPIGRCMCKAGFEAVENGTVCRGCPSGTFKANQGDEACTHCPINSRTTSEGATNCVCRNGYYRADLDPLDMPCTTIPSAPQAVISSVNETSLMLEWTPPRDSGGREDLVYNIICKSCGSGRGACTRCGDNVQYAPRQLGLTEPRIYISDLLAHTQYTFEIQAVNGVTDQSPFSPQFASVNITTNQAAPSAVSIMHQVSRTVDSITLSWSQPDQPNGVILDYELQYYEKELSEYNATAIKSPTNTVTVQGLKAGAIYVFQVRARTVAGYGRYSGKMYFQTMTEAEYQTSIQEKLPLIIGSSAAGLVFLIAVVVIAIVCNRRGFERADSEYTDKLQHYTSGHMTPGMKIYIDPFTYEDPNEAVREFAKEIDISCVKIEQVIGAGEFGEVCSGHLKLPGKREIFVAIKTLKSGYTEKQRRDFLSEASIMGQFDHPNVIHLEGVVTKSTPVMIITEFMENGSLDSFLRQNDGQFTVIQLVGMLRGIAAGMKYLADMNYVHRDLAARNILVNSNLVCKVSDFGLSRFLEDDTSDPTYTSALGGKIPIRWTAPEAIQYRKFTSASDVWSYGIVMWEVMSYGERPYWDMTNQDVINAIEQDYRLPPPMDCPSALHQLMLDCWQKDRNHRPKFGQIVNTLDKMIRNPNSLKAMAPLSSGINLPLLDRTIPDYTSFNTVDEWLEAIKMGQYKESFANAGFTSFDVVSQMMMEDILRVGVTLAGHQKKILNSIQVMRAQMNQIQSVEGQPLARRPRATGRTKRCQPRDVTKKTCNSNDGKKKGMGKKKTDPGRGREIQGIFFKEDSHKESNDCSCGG
The following applies: at 1 µM.

Assay [3] addresses T2, Ephrin type-B receptor 2 (Homo sapiens). The note with it: at 10 µM.
The target in assay [4] is T3, Ephrin type-B receptor 3 (Homo sapiens) (UniProt P54753).
T3 sequence (whole entry): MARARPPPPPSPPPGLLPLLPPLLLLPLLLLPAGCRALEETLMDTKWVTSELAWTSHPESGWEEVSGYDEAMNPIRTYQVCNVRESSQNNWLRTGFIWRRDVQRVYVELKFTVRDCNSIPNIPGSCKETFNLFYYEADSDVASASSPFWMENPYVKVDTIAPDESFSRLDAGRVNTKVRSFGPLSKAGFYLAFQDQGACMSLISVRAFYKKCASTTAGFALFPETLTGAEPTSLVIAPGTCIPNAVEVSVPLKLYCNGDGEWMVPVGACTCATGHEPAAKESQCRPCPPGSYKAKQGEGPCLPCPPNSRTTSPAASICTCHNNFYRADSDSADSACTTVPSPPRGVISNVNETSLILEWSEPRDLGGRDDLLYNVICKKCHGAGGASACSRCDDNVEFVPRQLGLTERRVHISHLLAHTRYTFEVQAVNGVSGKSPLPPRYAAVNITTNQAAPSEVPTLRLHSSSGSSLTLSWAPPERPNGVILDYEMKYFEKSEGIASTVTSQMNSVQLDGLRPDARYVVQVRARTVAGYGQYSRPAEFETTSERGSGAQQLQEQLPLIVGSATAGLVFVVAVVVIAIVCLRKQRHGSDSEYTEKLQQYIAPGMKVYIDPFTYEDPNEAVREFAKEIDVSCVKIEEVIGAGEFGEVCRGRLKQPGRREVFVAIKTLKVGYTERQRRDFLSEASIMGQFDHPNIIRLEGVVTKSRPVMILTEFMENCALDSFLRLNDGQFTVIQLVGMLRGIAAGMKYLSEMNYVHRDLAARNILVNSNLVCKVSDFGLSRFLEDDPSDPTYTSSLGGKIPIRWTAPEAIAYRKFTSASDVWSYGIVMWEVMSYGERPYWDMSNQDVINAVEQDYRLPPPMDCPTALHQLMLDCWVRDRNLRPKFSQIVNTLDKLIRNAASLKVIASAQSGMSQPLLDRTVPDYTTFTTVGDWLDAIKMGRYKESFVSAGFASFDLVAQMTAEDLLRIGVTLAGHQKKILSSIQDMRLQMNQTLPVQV
The following applies: at 1 µM.

Assay [5] concerns the target T3, Ephrin type-B receptor 3 (Homo sapiens). The following applies: at 10 µM.
Assay [6] addresses T4, Ephrin type-B receptor 4 (Homo sapiens) (UniProt P54760).
T4 sequence (whole entry): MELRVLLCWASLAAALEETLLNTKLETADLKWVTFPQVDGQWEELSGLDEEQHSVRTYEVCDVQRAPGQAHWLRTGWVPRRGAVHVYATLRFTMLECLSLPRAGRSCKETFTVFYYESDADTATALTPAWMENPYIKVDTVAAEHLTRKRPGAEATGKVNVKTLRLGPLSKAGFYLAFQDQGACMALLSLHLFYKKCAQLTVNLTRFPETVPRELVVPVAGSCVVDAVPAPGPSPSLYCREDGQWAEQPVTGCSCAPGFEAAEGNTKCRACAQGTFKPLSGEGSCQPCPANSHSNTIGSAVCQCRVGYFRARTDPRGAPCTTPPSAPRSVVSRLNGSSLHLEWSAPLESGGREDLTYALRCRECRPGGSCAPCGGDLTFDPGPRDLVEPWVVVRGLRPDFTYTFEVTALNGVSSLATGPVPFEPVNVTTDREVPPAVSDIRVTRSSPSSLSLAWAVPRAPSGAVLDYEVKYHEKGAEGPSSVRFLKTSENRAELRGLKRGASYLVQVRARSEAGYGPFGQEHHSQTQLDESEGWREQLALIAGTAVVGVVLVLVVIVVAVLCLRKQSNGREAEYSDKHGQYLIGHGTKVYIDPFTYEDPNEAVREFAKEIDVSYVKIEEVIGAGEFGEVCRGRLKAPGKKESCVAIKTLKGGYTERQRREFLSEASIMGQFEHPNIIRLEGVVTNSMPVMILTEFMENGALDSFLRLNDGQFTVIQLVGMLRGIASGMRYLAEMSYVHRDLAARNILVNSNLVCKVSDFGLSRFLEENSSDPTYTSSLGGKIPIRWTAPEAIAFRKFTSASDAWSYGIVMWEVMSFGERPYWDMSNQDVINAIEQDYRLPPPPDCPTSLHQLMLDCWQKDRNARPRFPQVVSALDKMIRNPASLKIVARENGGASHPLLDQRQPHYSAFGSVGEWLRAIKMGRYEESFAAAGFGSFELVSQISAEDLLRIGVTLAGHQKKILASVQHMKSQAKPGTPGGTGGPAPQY
The following applies: at 1 µM.

Assay [7] has as its target T4, Ephrin type-B receptor 4 (Homo sapiens). The following applies: at 10 µM.
The target of assay [8] is Receptor tyrosine-protein kinase erbB-4 (Homo sapiens) (UniProt Q15303). The note with it: at 1 µM.
Chain of Receptor tyrosine-protein kinase erbB-4 (Homo sapiens) (Q15303 whole entry): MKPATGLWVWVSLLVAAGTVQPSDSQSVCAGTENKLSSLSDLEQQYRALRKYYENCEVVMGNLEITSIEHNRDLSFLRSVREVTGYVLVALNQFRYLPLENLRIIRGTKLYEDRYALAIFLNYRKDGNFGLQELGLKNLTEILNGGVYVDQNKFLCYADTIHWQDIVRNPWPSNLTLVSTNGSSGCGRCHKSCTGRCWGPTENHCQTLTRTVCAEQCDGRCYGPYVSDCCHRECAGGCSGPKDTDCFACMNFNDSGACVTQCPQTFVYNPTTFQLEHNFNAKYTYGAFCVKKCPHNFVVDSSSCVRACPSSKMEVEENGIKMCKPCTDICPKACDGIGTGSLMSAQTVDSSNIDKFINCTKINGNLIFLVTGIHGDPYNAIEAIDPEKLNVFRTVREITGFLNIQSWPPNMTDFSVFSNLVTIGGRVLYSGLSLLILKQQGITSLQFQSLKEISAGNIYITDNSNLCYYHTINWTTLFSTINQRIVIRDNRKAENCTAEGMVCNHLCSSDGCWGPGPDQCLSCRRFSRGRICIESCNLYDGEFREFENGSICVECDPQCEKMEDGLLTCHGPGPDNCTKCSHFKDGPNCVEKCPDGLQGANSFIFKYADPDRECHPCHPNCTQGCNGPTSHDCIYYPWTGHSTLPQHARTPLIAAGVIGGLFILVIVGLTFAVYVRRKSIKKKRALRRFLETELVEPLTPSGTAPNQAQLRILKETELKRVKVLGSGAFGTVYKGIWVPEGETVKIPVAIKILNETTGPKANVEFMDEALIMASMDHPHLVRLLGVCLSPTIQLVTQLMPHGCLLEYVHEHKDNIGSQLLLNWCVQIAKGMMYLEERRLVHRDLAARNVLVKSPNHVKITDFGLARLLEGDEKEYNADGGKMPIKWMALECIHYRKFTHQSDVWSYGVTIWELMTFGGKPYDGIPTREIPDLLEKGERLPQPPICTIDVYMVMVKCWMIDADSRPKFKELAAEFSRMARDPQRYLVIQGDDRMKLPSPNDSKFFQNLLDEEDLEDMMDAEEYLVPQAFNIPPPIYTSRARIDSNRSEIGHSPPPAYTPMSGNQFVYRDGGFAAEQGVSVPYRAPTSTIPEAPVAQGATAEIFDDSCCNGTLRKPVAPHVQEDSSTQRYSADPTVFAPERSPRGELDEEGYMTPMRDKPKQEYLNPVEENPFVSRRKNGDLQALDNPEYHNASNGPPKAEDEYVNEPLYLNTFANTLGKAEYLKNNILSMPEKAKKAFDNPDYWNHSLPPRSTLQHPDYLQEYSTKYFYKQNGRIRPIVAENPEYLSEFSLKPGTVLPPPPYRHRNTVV
Assay [9] shares this target. The following applies: at 10 µM.
Assay [10] addresses Focal adhesion kinase 1 (Homo sapiens) (UniProt Q05397). The note with it: at 1 µM.

Structures are written as SMILES.

Chain of Focal adhesion kinase 1 (Homo sapiens) (Q05397 2-1052 limits assumed): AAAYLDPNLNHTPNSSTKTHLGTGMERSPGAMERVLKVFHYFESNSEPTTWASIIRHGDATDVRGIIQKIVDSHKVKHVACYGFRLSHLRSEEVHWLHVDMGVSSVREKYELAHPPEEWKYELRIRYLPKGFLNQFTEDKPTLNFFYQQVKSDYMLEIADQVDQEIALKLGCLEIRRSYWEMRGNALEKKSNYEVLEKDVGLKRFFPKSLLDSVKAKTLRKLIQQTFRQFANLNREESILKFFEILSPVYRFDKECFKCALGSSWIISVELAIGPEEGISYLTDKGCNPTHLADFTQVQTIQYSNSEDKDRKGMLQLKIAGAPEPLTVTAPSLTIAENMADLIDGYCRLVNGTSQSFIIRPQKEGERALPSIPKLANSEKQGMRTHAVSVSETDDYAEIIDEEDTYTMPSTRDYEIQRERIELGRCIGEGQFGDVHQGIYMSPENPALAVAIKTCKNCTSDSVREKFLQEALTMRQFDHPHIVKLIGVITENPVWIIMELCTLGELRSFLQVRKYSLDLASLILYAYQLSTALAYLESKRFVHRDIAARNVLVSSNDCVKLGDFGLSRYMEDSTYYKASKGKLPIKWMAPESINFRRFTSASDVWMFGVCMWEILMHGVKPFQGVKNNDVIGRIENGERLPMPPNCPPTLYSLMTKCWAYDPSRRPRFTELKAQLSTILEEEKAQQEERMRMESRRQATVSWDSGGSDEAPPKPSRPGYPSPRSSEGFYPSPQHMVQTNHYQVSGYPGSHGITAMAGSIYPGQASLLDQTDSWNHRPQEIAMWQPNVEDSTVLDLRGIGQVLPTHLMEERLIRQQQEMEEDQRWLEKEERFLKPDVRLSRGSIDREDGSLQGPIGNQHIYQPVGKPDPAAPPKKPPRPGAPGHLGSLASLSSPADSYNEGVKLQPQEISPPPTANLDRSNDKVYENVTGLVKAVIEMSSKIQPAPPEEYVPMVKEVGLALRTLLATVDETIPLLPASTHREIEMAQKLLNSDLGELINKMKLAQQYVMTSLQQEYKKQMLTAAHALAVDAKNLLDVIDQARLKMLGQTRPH

The residual activity is the signal under treatment as a percentage of the control signal. For `Nc1ccc2ncnc(NCCc3ccc(Oc4ccccc4)cc3)c2c1`, the residual activity in assay [1] was 96%; in assay [2] it was 111%; in [3], 93%; in [4], 105% (inactive); in assay [5] it was 98%; in [6], 96%. Further, the residual activity in assay [7] came to 98%; in assay [8], 33%; in assay [9], 2%; in assay [10] it was 106%.

The record behind these values is ChEMBL document CHEMBL2218924, “A broad activity screen in support of a chemogenomic map for kinase signalling research and drug discovery” (Biochem J, 2013).
